From PubChem BioAssay AID2315 (National Center for Advancing Translational Sciences (NCATS), 2010)
The campaign covered roughly 290,000 compounds. About 27,000 (9.3%) were called active. Cut-off read from the data, not from the text of the source: active = inhibition mostly above about 28% (no sharp cut-off); inactive = mostly below about 43%. Only a selection was taken, and actives are over-represented in it overall.

Assay: A qHTS for Small Molecule Inhibitors of Shiga Toxin; note: 0% is about no effect
Details: Vero cells, Shiga toxin protein synthesis inhibition reporter; at 38.7 µM, hits give high values

| Compound | inhibition |
| --- | --- |
| C/C(=N\N(C)C)c1ccc(OCCOc2ccc([N+](=O)[O-])cc2)cc1 | 6.72% (inactive) |
| O=[N+]([O-])c1cccc(S(=O)(=O)NCc2ccccn2)c1 | -7.29% (inactive) |
| Cc1ccc2c(c1)N(CC(=O)N(Cc1ccccn1)Cc1ccco1)C(=O)C(C(C)C)O2 (stereo unspecified) | 33.8% (active) |
| CCN(CC)CCN1C(=O)C(=O)/C(=C(/O)c2ccc(OC)c(OC)c2)C1c1ccccn1 (stereo unspecified) | 59.8% (inactive) |
| C/C(=N\NC(=O)CNc1cccc2ccccc12)c1ccc(Br)s1 | -8.07% (inactive) |
| Cc1ccc(NS(=O)(=O)c2ccc(F)cc2)nc1 | -8.43% (inactive) |
| Cc1cc(C)cc(NC(=O)C2CCCN(S(=O)(=O)c3ccc4[nH]c(=O)ccc4c3)C2)c1 (stereo unspecified) | 14.1% (inactive) |
| CC(CCc1ccccc1)NC(=O)c1cnc(Cl)c(Cl)c1 (stereo unspecified) | 3.47% (inactive) |
| CC(=O)c1cccc(S(=O)(=O)N2CCC(n3nnc4cc(F)ccc43)CC2)c1 | 7.77% (inactive) |
| O=S(=O)(Nc1ccccc1Cl)c1cccc2nsnc12 | -3.15% (inactive) |
| O=C(Nc1cccc(NC(=O)c2cccc(F)c2)c1)c1ccccc1 | 21.2% (inactive) |
| N#Cc1c(NC(=O)CCCl)sc2c1CCCCC2 | 25% (inactive) |
| O=C(Nc1ccc(S(=O)(=O)N2CCCCC2)cc1)c1cnccn1 | -1.88% (inactive) |
| CCOC(=O)c1c(NC(=S)NC)sc2c1CCCC2 | -5.4% (inactive) |
| O=C(NCc1ccc2c(c1)OCO2)c1ccc(Cl)s1 | 50.7% (inactive) |
| Cc1sc2ncn(CC(=O)NCCN(C)C)c(=O)c2c1S(=O)(=O)N1CCC(C)CC1 | 106% (active) |
| O=C(O)C1CC=CC2CCN(C3CCCCC3)C(=O)C21 (stereo unspecified) | -9.66% (inactive) |
| Cc1cccc(NC(=O)c2ccc(OCC(=O)NCc3ccccc3)cc2)c1C | -9.42% (inactive) |
| COc1ccccc1N1CCN(S(=O)(=O)c2ccc3c(c2)NC(=O)CS3)CC1 | 16.6% (inactive) |
| O=C1c2ccccc2C(Nc2ccc3c(c2)OCCO3)N1Cc1ccco1 (stereo unspecified) | 75.3% (active) |
| O=S(=O)(NCc1ccco1)c1cnc(Cl)c(Cl)c1 | -12.1% (inactive) |
| CCOC(=O)c1c(-c2ccccc2)oc2ccc(OCC(N)=O)cc12 | -3.18% (inactive) |
| COc1ccc(C(=O)NC2=NCCS2)c(OC)c1 | 42% (active) |
| Cc1ccc(S(=O)(=O)NCc2ccc(C(=O)NC3CCC(C)CC3)cc2)cc1 (stereo unspecified) | -2.09% (inactive) |

| Compound | inhibition |
| --- | --- |
| Cc1ccccc1NC(=O)CN1C(=O)N/C(=C\c2cccn2-c2cccc(C(=O)O)c2)C1=O | -13.8% (inactive) |
| CCn1nccc1C(=O)Nc1ccc(Cl)c(Cl)c1 | 81% (active) |
| O=C(Nc1ccc(N2CCCC2=O)cc1)c1cncc(Br)c1 | -22% (inactive) |
| C/C(=N/NC(=O)c1ccn(C)n1)c1ccncc1 | 81.2% (active) |
| CCCCN1C(=O)/C(=C2/Sc3ccc(Cl)cc3N2CC)SC1=S | 1.9% (inactive) |
| Cc1cccc(N2Cc3ccccc3C2=NC(=O)c2ccc(Cl)nc2)c1 | 0% (active) |
| CC(C)(C)c1ccc(C(=O)NCCC(=O)NCc2ccco2)cc1 | 6.3% (inactive) |
| O=C(COc1ccccc1)N1CCc2ccccc2C1 | 38.7% (inactive) |
| COC(=O)c1cn(CC(=O)NCc2cccs2)c2ccccc12 | 64.8% (active) |
| C(=N\n1cnnc1)/c1cccnc1 | 2.15% (inactive) |
| C/C(=N\Nc1ncc(Cl)cc1Cl)c1cccs1 | 101% (active) |
| COc1ccc(S(=O)(=O)N(CC(=O)NCc2ccco2)c2ccc(F)cc2)cc1 | 35.2% (inactive) |
| Cc1nn(C)c(Cl)c1CN1CCC(Oc2ccc(C(=O)N3CCCC3)cc2)CC1 | -30.4% (inactive) |
| COC(=O)c1cccc(N(C(=O)c2ccco2)C(C(=O)NC2CCCC2)c2ccco2)c1 (stereo unspecified) | -1.98% (inactive) |
| CCC(C)[C@H](NC(=O)N1CCn2c1nc1ccccc12)C(=O)NCc1ccc(OC)cc1 (stereo partly specified) | 13.9% (inactive) |
| Cc1cccc(N(C(=O)Cc2cccs2)C(C(=O)NCc2ccco2)c2ccncc2)c1 (stereo unspecified) | 2.84% (inactive) |
| CC1CCN(CCC(=O)Nc2ccccc2)CC1 | -4.96% (inactive) |
| COc1ccc(NC(=O)COc2ccc(C(=O)c3ccc(F)cc3)cc2)cc1S(N)(=O)=O | -4.25% (inactive) |
| CCSc1nnc(-c2cc3c(s2)-c2ccccc2CC3)o1 | 73.3% (active) |
| CCOC(=O)C1CCCN(S(=O)(=O)c2ccc3c(c2)C(C)(C)C(=O)N3C)C1 (stereo unspecified) | -10.9% (inactive) |
| Cc1ccc(C(=O)NCCNC(=O)c2cnccn2)cc1 | 3.15% (inactive) |
| Cc1ccc(C(=O)Nc2ccc(C)c(S(=O)(=O)N(C)C)c2)s1 | 64.1% (active) |
| CN(C)Cc1c(C#N)c2ccccc2n1C | -25% (inactive) |
| COc1ccc2oc(N)c(C=O)c(=O)c2c1 | 63.7% (inactive) |

| Compound | inhibition |
| --- | --- |
| Cc1ccc(CN(CC(=O)NCC2CCCO2)S(=O)(=O)c2ccc(C)cc2)cc1 (stereo unspecified) | -7.48% (inactive) |
| N#Cc1ccc(CSc2nnc(-c3ccccn3)n2-c2ccc(Cl)cc2)cc1 | 9.81% (inactive) |
| O=C(Nc1ccc2c(c1)OCCO2)c1ccoc1 | 65.2% (active) |
| Cc1cccc(NC(=O)c2ccccc2NC(=O)C(C)(C)C)n1 | -16.5% (inactive) |
| CCc1ccc(N2CC(C(=O)N3CCCCCC3)CC2=O)cc1 (stereo unspecified) | 16% (inactive) |
| Cc1nc2ccc(C(=O)O)cc2[nH]1 | -11.9% (inactive) |
| CC(O)c1cccc(NC(=O)Cc2cccc3ccccc23)c1 (stereo unspecified) | 0.246% (inactive) |
| CCOC(=O)Nc1ccc(S(=O)(=O)N(C)C(C)C)cc1 | -22.3% (inactive) |
| CSc1ncc(C(=O)NCCCc2ccccc2)c(C)n1 | 28.3% (inactive) |
| CCCCCC(=O)NC(=S)NNC(=O)c1ccc([N+](=O)[O-])cc1 | -13.4% (inactive) |
| O=C(Nc1c2c(nn1-c1cccc(Cl)c1)CS(=O)(=O)C2)c1cccs1 | 2.33% (inactive) |
| CCOC(=O)c1sc(NC(=O)c2ccncc2)nc1C | 11% (inactive) |
| CCOC(=O)c1cn[nH]c1NC(=S)Nc1ccccc1 | 57.1% (active) |
| CCOC(=O)c1c(S(=O)(=O)Nc2cccc(Cl)c2)c(C)n(C)c1C | -10.6% (inactive) |
| COc1ccc(OCC(O)CN(C)C(=O)C(C)Oc2ccccc2)cc1 (stereo unspecified) | -1.44% (inactive) |
| O=C(Cc1ccc(Cl)cc1)NCc1nc(-c2ccccc2)no1 | -5.48% (inactive) |
| Cc1c(NC(=O)c2c([N+](=O)[O-])cnn2C)c(=O)n(-c2ccccc2)n1C | -11.5% (inactive) |
| CN(CC(=O)Nc1c(Cl)cccc1Cl)C(=O)c1ccncc1 | -30.3% (inactive) |
| COc1ccccc1-c1nnc(SCC(=O)Nc2cc(C)on2)o1 | 18.4% (inactive) |
| CC(=O)c1cccc(NC(=O)COc2ccc(S(=O)(=O)N3CCOCC3)cc2)c1 | -10.1% (inactive) |
| Cc1ccc(C23CC4CC(CC(C(=O)NCC(=O)O)(C4)C2)C3)cc1 | -7.52% (inactive) |
| COc1cccc(NC(=O)COc2cc(C)cc3oc(=O)cc(C)c23)c1 | -4.63% (inactive) |
| O=C(CC1CCCCC1)NCc1ccccc1 | 107% (active) |
